The panel holds about 83,000 compounds, 20% with a hit somewhere; the sample as a whole holds those more often.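 Values shown are percent growth following 48 h exposure of cells in 96-well plates to a single concentration of compound; below 10 was considered active.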 Calls of active or inactive are those of the source.
Assays:
Test in all cases: NCI-60 one-dose screen, 48 h (100 = growth as untreated, 0 = no growth, -100 = all killed)
NCI-H23 lung = conditions: 10 µM unless noted
NCI-H226 lung = conditions: 10 µM unless noted
NCI-H322M lung = conditions: 10 µM unless noted
HOP-62 NSCLC = conditions: 10 µM unless noted
NCI-H460 lung = conditions: 10 µM unless noted
HOP-92 NSCLC = conditions: 10 µM unless noted
NCI-H522 lung = conditions: 10 µM
786-0 renal = conditions: 10 µM unless noted
COLO 205 colon = conditions: 10 µM unless noted

Measured: growth

Cc1cc2ccccn2c1C(=O)c1ccc(C(=O)c2ccccc2)cc1
inactive: NCI-H23 lung 84% | NCI-H226 lung 86.9% | NCI-H322M lung 90.1% | HOP-62 NSCLC 98.4% | NCI-H460 lung 97.3% | HOP-92 NSCLC 82.3% | NCI-H522 lung 79.7% | 786-0 renal 84.9% | COLO 205 colon 102%

CC12CCC3C(=CCc4cc(O)ccc43)C1CCC2=O (configuration not stated)
inactive: NCI-H23 lung 103% | NCI-H226 lung 102% | NCI-H322M lung 94.9% | HOP-62 NSCLC 99.2% | NCI-H460 lung 108% | HOP-92 NSCLC 99.4% | NCI-H522 lung 97% | 786-0 renal 105% | COLO 205 colon 111%

C1CCC(C(CC2CCCCN2)C2CCCCC2)CC1 (configuration not stated)
inactive: NCI-H226 lung 28% | NCI-H322M lung 49.8%
active: NCI-H23 lung 9.26% | HOP-62 NSCLC -81.6% | NCI-H460 lung -84.3% | HOP-92 NSCLC -2.64% | NCI-H522 lung -16.8% | 786-0 renal -86.7% | COLO 205 colon -63.6%

O=C(Nc1ccccc1)P(=O)(O)c1ccccc1
inactive: NCI-H23 lung 94% | NCI-H226 lung 91.2% | NCI-H322M lung 119% | HOP-62 NSCLC 94.3% | NCI-H460 lung 105% | HOP-92 NSCLC 78.1% | NCI-H522 lung 102% | 786-0 renal 110% | COLO 205 colon 114%

C#C[C@]1(O)CCC2C3CCc4cc(O)ccc4C3CC[C@@]21C (some centres not stated)
inactive: NCI-H23 lung 62.4% | NCI-H226 lung 81.3% | NCI-H322M lung 81.4% | HOP-62 NSCLC 35.4% | NCI-H460 lung 17.5% | HOP-92 NSCLC 75.3% | NCI-H522 lung 10.6% | 786-0 renal 44.3% | COLO 205 colon 41.1%

CCN(Cc1cccc(S(=O)(=O)[O-])c1)c1ccc(C(=C2C=CC(=[N+](CC)Cc3cccc(S(=O)(=O)O)c3)C=C2)c2ccccc2S(=O)(=O)O)cc1
inactive: NCI-H23 lung 97.3% | NCI-H226 lung 93.8% | NCI-H322M lung 98.1% | HOP-62 NSCLC 99.3% | NCI-H460 lung 107% | HOP-92 NSCLC 87.3% | NCI-H522 lung 99.4% | 786-0 renal 92.7% | COLO 205 colon 107%

CCSc1nc(-c2ccco2)n2nc(-c3ccco3)cc2n1
inactive: NCI-H23 lung 93.5% | NCI-H226 lung 90.7% | NCI-H322M lung 117% | HOP-62 NSCLC 100% | NCI-H460 lung 92.1% | HOP-92 NSCLC 89.6% | NCI-H522 lung 101% | 786-0 renal 111% | COLO 205 colon 114%

COc1ccc(/C=C/C(=O)c2cccc(NS(C)(=O)=O)c2)cc1
inactive: NCI-H23 lung 69.6% | NCI-H226 lung 85.7% | NCI-H322M lung 92.2% | HOP-62 NSCLC 90.2% | NCI-H460 lung 96.4% | HOP-92 NSCLC 60.5% | NCI-H522 lung 66.5% | 786-0 renal 75.7% | COLO 205 colon 102%

CC1Cc2ccccc2N1C(=O)c1ccc(C(=O)c2ccccc2)cc1 (configuration not stated)
inactive: NCI-H23 lung 98.3% | NCI-H226 lung 78.1% | NCI-H322M lung 91.2% | HOP-62 NSCLC 80.5% | NCI-H460 lung 99.3% | HOP-92 NSCLC 92% | NCI-H522 lung 77.3% | 786-0 renal 86.7% | COLO 205 colon 97.1%

CCc1ccc(-c2nc(SCC(=O)NC3CCCCC3)n[nH]2)cc1
inactive: NCI-H23 lung 55% | NCI-H226 lung 67.8% | NCI-H322M lung 78.4% | HOP-62 NSCLC 94.6% | NCI-H460 lung 90.8% | HOP-92 NSCLC 67.6% | NCI-H522 lung 73.6% | 786-0 renal 73.4% | COLO 205 colon 122%

BrC1CC(Br)c2c1c1c(c3c2C(Br)CC3Br)C(Br)CC1Br (configuration not stated)
inactive: NCI-H23 lung 99.7% | NCI-H226 lung 101% | NCI-H322M lung 97.7% | HOP-62 NSCLC 103% | NCI-H460 lung 93.4% | HOP-92 NSCLC 89.9% | NCI-H522 lung 84.4% | 786-0 renal 116% | COLO 205 colon 105%

CCSc1nc(-c2ccc(F)cc2)c(C#N)c(=O)[nH]1
inactive: NCI-H23 lung 95.2% | NCI-H226 lung 98.7% | NCI-H322M lung 101% | HOP-62 NSCLC 110% | NCI-H460 lung 108% | HOP-92 NSCLC 131% | NCI-H522 lung 96.8% | 786-0 renal 108% | COLO 205 colon 126%

CCC(C)C1NC(=O)C(CCNCS(=O)(=O)O)NC(=O)C(NC(=O)C(CCNCS(=O)(=O)O)NC(=O)C(NC(=O)C(CCNCS(=O)(=O)O)NC(=O)CCCCC(C)C)C(C)O)CCNC(=O)C(C(C)O)NC(=O)C(CCNCS(=O)(=O)O)NC(=O)C(CCNCS(=O)(=O)O)NC(=O)C(C(C)CC)NC1=O (configuration not stated)
inactive: NCI-H23 lung 66.6% | NCI-H226 lung 77% | NCI-H322M lung 70.3% | HOP-62 NSCLC 46.8% | NCI-H460 lung 48.8% | HOP-92 NSCLC 95.8% | NCI-H522 lung 10.5% | 786-0 renal 93.1%
active: COLO 205 colon 1.57%

CC(C)Sc1nc(-c2ccc(Br)cc2)c(C#N)c(N2CCCCC2)n1
inactive: NCI-H23 lung 110% | NCI-H226 lung 100% | NCI-H322M lung 93.7% | HOP-62 NSCLC 115% | NCI-H460 lung 104% | HOP-92 NSCLC 105% | NCI-H522 lung 99.3% | 786-0 renal 82.7% | COLO 205 colon 135%

O=C(/C=C(\Nc1ccccc1)c1ccccc1)c1cn(-c2ccc([N+](=O)[O-])cc2)nn1
inactive: NCI-H23 lung 91.4% | NCI-H226 lung 95.3% | NCI-H322M lung 82.8% | HOP-62 NSCLC 101% | NCI-H460 lung 91% | HOP-92 NSCLC 95% | NCI-H522 lung 86.1% | 786-0 renal 92.1% | COLO 205 colon 97.2%

COc1ccc(CNC(=O)c2c(C)n([O-])c3ccc(OC)cc3[n+]2=O)cc1
inactive: NCI-H23 lung 98.2% | NCI-H226 lung 110% | NCI-H322M lung 89.7% | HOP-62 NSCLC 105% | NCI-H460 lung 118% | 786-0 renal 96% | COLO 205 colon 108%
active: HOP-92 NSCLC -1.17% | NCI-H522 lung -2.57%

Cc1ccc(C(NC(=O)c2ccccc2)c2ccc3cccnc3c2O)cc1 (configuration not stated)
inactive: NCI-H23 lung 23.5% | NCI-H322M lung 25.3% | HOP-62 NSCLC 17.3% | HOP-92 NSCLC 24.8% | COLO 205 colon 29.3%
active: NCI-H226 lung -6.24% | NCI-H460 lung 4.02% | NCI-H522 lung -5.42% | 786-0 renal -14.5%

CCSc1nc(-c2cccs2)n2nc(-c3ccco3)cc2n1
inactive: NCI-H23 lung 95% | NCI-H226 lung 94.9% | NCI-H322M lung 116% | HOP-62 NSCLC 101% | NCI-H460 lung 104% | HOP-92 NSCLC 71.3% | NCI-H522 lung 91.8% | 786-0 renal 113% | COLO 205 colon 123%

COc1ccc(Cl)cc1Nc1nc(C(F)(F)F)ccc1C(=O)N/N=C/c1c(Cl)cccc1Cl
inactive: NCI-H23 lung 74.1% | NCI-H226 lung 59.6% | NCI-H322M lung 44.7% | HOP-62 NSCLC 58.5% | NCI-H460 lung 41.6% | HOP-92 NSCLC 70.9% | NCI-H522 lung 39.2% | 786-0 renal 43.7% | COLO 205 colon 35.9%

O=C(c1ccc(N2CCOCC2)cc1[N+](=O)[O-])N1CCOCC1
inactive: NCI-H23 lung 97.2% | NCI-H226 lung 97.9% | NCI-H322M lung 111% | HOP-62 NSCLC 94.8% | NCI-H460 lung 116% | HOP-92 NSCLC 94.3% | NCI-H522 lung 94% | 786-0 renal 102% | COLO 205 colon 87.1%

NC(=O)NS(=O)(=O)c1ccc(N2N=C(C(F)(F)F)CC2c2cc(C(F)(F)F)cc(C(F)(F)F)c2)cc1 (configuration not stated)
inactive: NCI-H23 lung 91.3% | NCI-H226 lung 101% | NCI-H322M lung 88.4% | HOP-62 NSCLC 103% | NCI-H460 lung 81.3% | HOP-92 NSCLC 49.8% | NCI-H522 lung 38.4% | 786-0 renal 95.2% | COLO 205 colon 99.8%

CCCn1c(N)c(C(=O)CNc2ccc(I)cc2)c(=O)[nH]c1=O
inactive: NCI-H23 lung 89.8% | NCI-H226 lung 62.7% | NCI-H322M lung 62% | HOP-62 NSCLC 54.9% | NCI-H460 lung 28.6% | HOP-92 NSCLC 95.4% | NCI-H522 lung 50.9% | 786-0 renal 47.1% | COLO 205 colon 75.5%

O=C(COc1cccc(/C=C2\Oc3ccc4ccccc4c3C2=O)c1)c1ccc(Cl)cc1
inactive: NCI-H23 lung 28.3% | NCI-H226 lung 91.9% | NCI-H322M lung 108% | HOP-62 NSCLC 101% | NCI-H460 lung 114% | HOP-92 NSCLC 81.9% | NCI-H522 lung 38% | 786-0 renal 105% | COLO 205 colon 102%

NC(=O)c1cc(Br)cc(Br)c1NS(=O)(=O)c1ccccc1
inactive: NCI-H23 lung 100% | NCI-H226 lung 95.3% | NCI-H322M lung 94.5% | HOP-62 NSCLC 98% | NCI-H460 lung 102% | HOP-92 NSCLC 93.6% | NCI-H522 lung 100% | 786-0 renal 108% | COLO 205 colon 101%

O=C(/C=C/c1ccc([N+](=O)[O-])cc1)c1ccc2c3c(cccc13)CC2
inactive: NCI-H23 lung 67.9% | NCI-H226 lung 66.9% | NCI-H322M lung 78.4% | HOP-62 NSCLC 53.9% | NCI-H460 lung 38.4% | HOP-92 NSCLC 55% | NCI-H522 lung 70.4% | 786-0 renal 83.9% | COLO 205 colon 49%

Cc1ncc(C(=O)Nc2ccc(CN3CCN(C)CC3)c(C(F)(F)F)c2)cc1C#Cc1cncc2ncccc12
active: 786-0 renal -85.8%
inactive: NCI-H23 lung 45.7% | NCI-H226 lung 46.7% | NCI-H322M lung 51% | HOP-62 NSCLC 59.4% | NCI-H460 lung 61% | HOP-92 NSCLC 60.3% | NCI-H522 lung 86.5% | COLO 205 colon 32.2%

Oc1ccccc1/C=N/N1CCCCCC1
inactive: NCI-H23 lung 101% | NCI-H226 lung 91.5% | NCI-H322M lung 108% | HOP-62 NSCLC 109% | NCI-H460 lung 127% | HOP-92 NSCLC 50.4% | NCI-H522 lung 104% | 786-0 renal 110% | COLO 205 colon 122%

O=C(COc1cccc(/C=C2\Oc3ccc4ccccc4c3C2=O)c1)c1ccc([N+](=O)[O-])cc1
inactive: NCI-H23 lung 93.8% | NCI-H226 lung 85.8% | NCI-H322M lung 106% | HOP-62 NSCLC 87.6% | NCI-H460 lung 100% | HOP-92 NSCLC 81.2% | NCI-H522 lung 35.8% | 786-0 renal 103% | COLO 205 colon 114%

From PubChem BioAssay (NCI)
